Six molecules from PubChem BioAssay (NCI) can be followed below.

Experiment in all cases: NCI-60 one-dose screen, 48 h (100 = growth as untreated, 0 = no growth, -100 = all killed)
What all share (details): 10 µM unless noted

The subject of test [1] is HCT-15 colon.
The subject of test [2] is HT29 colon.
Test [3] has as its system SNB-75 CNS.
Test [4] concerns SNB-19 CNS.
The subject of test [5] is U251 CNS.
For test [6], the system named is PC-3 prostate.
The test system of test [7] is SK-MEL-5 melanoma.
The subject of test [8] is UACC-62 melanoma.
Test [9] relates to LOX IMVI melanoma.
The test system of test [10] is SK-MEL-28 melanoma.
The test system of test [11] is SK-MEL-2 melanoma.
Test [12] concerns EKVX NSCLC.
The subject of test [13] is SN12C renal.
Test [14] relates to UO-31 renal.
Test [15] deals with TK-10 renal.
Test [16] has as its system ACHN renal.
The subject of test [17] is CAKI-1 renal.
Test [18] concerns A498 renal.
In test [19] the test system is CCRF-CEM leukemia.
Test [20] relates to MOLT-4 leukemia.

Values joined by “and” are separate entries in the source; they are usually repeats but may differ in a detail not shown here. Equal values may be shown once. The panel holds about 83,000 compounds, 20% with a hit somewhere; the sample as a whole holds those more often.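 Single-concentration screen, 48 h exposure, 96-well plates. Endpoint: percent growth. Below 10 = active.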 Active and inactive are the calls of the source.

For `C=C[C@]1(C)C=C2CC[C@@H]3C(C)(C)C(=O)CC[C@@]3(C)[C@@H]2CC1`, the growth is 106% (inactive) in test [1]; 102% (inactive) in test [2]; 90.5% (inactive) in [3]; 108% (inactive) in [4]; 98.5% (inactive) in test [5]; 98.8% (inactive) in test [6]. In addition, the growth in test [7] is 109% (inactive); in [8] it was 97.9% (inactive); in test [9], 99.5% (inactive); in [10], 113% (inactive); in [11], 106% (inactive); in test [12] it was 101% (inactive). The growth was 99% (inactive) in test [13]; 17.9% (inactive) in test [14]; 98.7% (inactive) in [15]; 106% (inactive) in [16]; 84% (inactive) in test [17]; 90.6% (inactive) in [18]. In addition, the figures for the growth in test [19] and in [20] were 101% (inactive) and 109% (inactive), respectively.

For the molecule `C#CCOc1cccc(Nc2ncc3ncn(C4CCN(C(=O)CCl)C4)c3n2)c1` (stereo not given), the growth is 6.97% [6.25 µM] (active) in test [1]; 23.4% [6.25 µM] (inactive) in [2]; 72.6% [6.25 µM] (inactive) in test [3]; 64.6% [6.25 µM] (inactive) in test [4]; 43.2% [6.25 µM] (inactive) in test [5]; 74.9% [6.25 µM] (inactive) in test [6]. The growth was 39.1% [6.25 µM] (inactive) in test [7]; 44.8% [6.25 µM] (inactive) in test [8]; -55.1% [6.25 µM] (active) in test [9]; 78% [6.25 µM] (inactive) in [10]; 61.9% [6.25 µM] (inactive) in [11]; 91.3% [6.25 µM] (inactive) in test [12]. Also, the growth is 13.2% [6.25 µM] (inactive) in test [13]; 29.9% [6.25 µM] (inactive) in [14]; -34.9% [6.25 µM] (active) in test [15]; -31.2% [6.25 µM] (active) in test [16]; 49.3% [6.25 µM] (inactive) in test [17]; 89.2% [6.25 µM] (inactive) in test [18]. In addition, the values for the growth in test [19] and in test [20] were -16.6% [6.25 µM] (active) and 5.59% [6.25 µM] (active), respectively.

`CCN1CCN(CC(=O)Nc2nc3ccc(NCc4ccc(C)cc4)cc3s2)CC1`: the growth in [1] was 1.79% (active); in test [2], 14.5% (inactive); in test [3] it was 91.6% (inactive); in test [4], 81.6% (inactive); in [5], 60.2% (inactive); in [6], 56% (inactive). Also, the growth was 40.7% (inactive) in [7]; -57.1% (active) in [8]; -42.4% (active) in [9]; 53.4% (inactive) in [10]; 75.8% (inactive) in test [11]; 72.6% (inactive) in test [12]. For the same molecule, the growth in [13] is 63.3% (inactive); in [14], 61.6% (inactive); in [15], 93.6% (inactive); in test [16], 85.6% (inactive); in [17], 50.7% (inactive); in test [18], 94% (inactive). The growth is 55.8% (inactive) in [19] and 50.5% (inactive) in test [20].

Regarding `CC(=O)N1N=C(c2ccc(F)cc2)CC1c1sc(N(C)Cc2ccccc2)nc1Cl` (stereo not given), the growth in [1] was 88.5% (inactive); in test [2], 94.4% (inactive); in [3], 92.3% (inactive); in [4], 101% (inactive); in [5], 98.5% (inactive); in test [6] it was 86.3% (inactive). In addition, the growth is 103% (inactive) in test [7]; 81.2% (inactive) in [8]; 96.4% (inactive) in test [9]; 114% (inactive) in test [10]; 96.1% (inactive) in test [11]; 87.4% (inactive) in test [12]. Also, the growth in test [13] was 106% (inactive); in [14], 74.6% (inactive); in test [15], 112% (inactive); in [16] it was 102% (inactive); in test [17], 83.9% (inactive); in [18], 104% (inactive). In addition, the growth is 96.4% (inactive) in test [19] and 99.7% (inactive) in [20].

For `O=C(N=Nc1c(O)[nH]c2ccccc12)Nc1ccccc1Cl`, the growth in test [1] is 68.1% (inactive); in [2], 101% (inactive); in test [3] it was 82% (inactive); in test [4] it was 91.1% (inactive); in [5], 92.2% (inactive); in test [6] it was 92.5% (inactive). For the same molecule, the growth was 87.6% (inactive) in test [7]; 78.8% (inactive) in [8]; 96.5% (inactive) in test [9]; 105% (inactive) in test [10]; 102% (inactive) in test [11]; 86.6% (inactive) in [12]. For the same molecule, the growth is 86.4% (inactive) in [13]; 68.1% (inactive) in [14]; 107% (inactive) in test [15]; 99% (inactive) in test [16]; 80.5% (inactive) in test [17]; 96.5% (inactive) in [18]. Besides, the growth is 91.9% (inactive) in test [19] and 93.3% (inactive) in [20].

On to `CN1CCN(CCCN2c3ccccc3Sc3ccc(Cl)cc32)CC1`, for which the growth was 68.8% (inactive) and 80.8% (inactive) in test [1]; 25.2% (inactive) and 35.9% (inactive) in [2]; 45.2% (inactive) and 57.4% (inactive) in [3]; 89.7% (inactive) and 91.4% (inactive) in [4]; 54.6% (inactive) and 68% (inactive) in test [5]; 56.2% (inactive) and 53.6% (inactive) in [6]. The growth in [7] is 17.6% (inactive) and 62.1% (inactive); in test [8], 33.1% (inactive); in test [9] it was 54.4% (inactive) and 71.8% (inactive); in [10], -18.1% (active) and 67.7% (inactive); in test [11] it was 106% (inactive); in [12], 75% (inactive) and 77.4% (inactive). In addition, the growth is 64% (inactive) and 76.7% (inactive) in test [13]; 54.5% (inactive) in [14]; 74.9% (inactive) and 85.8% (inactive) in test [15]; 62.9% (inactive) and 85.2% (inactive) in test [16]; 55.2% (inactive) and 60.7% (inactive) in [17]; 82.2% (inactive) and 79.4% (inactive) in test [18]. Further, the growth in test [19] is 80.1% (inactive) and 75.9% (inactive); in test [20] it was 70.3% (inactive) and 73.9% (inactive).
